A word on the AC50: it is the midpoint of the concentration-response curve, whichever way the signal moves.

Screen size: about 1,200 compounds; about 620 (52%) were called active. So high a share suggests a set chosen from earlier hits. The list is a sample of the results. Values without a mark were called inactive.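 Rule for the calls: active = every separate test run was called active for a drop in luminescence, with AC50 within twice the top valid dose (actives reach about 71 µM in these data); inconclusive = the separate test runs disagree in their calls; inactive = all runs inactive, including signal change in the wrong direction.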

Data on 46 molecules can be found in PubChem BioAssay AID651705 (Broad Institute, 2012).

This experiment is described as follows: bead-based luminescence quenchers, dual-tagged ARNT – biochemical, AlphaScreen, cherry-pick, artefact control for ARNT-TACC3 interaction inhibitor project, dose response (AID 651705).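 For activity change, negative = signal decrease: 0% = neutral control wells with protein and -100% = buffer without protein.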 The settings on record: His-ARNT PASB-GST AlphaScreen artifact counter-screen; series mostly up to 68 µM; activity change, negative = signal decrease: at the top concentration. For orientation: In Alpha technology, singlet oxygen from a donor bead excites a nearby acceptor bead.
In the case of `Cc1c(NC(=O)CSc2cccc3cccnc23)c(=O)n(-c2ccccc2)n1C`, the AC50 was 32.1 µM (active). On to `O=C1c2cccc3cccc(c23)C(=O)N1CCCCCc1n[nH]c(=S)o1`, for which the “activity change, negative = signal decrease” value is -29.9%. On the same count and under the same terms, under `Cc1ccc(NC(=O)c2cc(-c3ccccc3)on2)cn1` stands 2.04% [at 38 µM]; under `CC[C@]1(O)CC2CN(CCc3c([nH]c4ccccc34)[C@@](C(=O)OC)(c3cc4c(cc3OC)N(C=O)[C@H]3[C@@](O)(C(=O)OC)[C@H](OC(C)=O)[C@]5(CC)C=CCN6CC[C@]43[C@@H]65)C2)C1` (stereo partly specified), -11%. `COc1ccc(Cc2nnc(N/N=C/c3ccccc3O)[nH]c2=O)cc1OC`: the AC50 was 6.44 µM (active). On the same count and under the same terms, under `CCOC(=O)N1CCN(C(c2cccnc2)c2ccc3cccnc3c2O)CC1` (stereo unspecified) stands 18 µM (active). On to `CCN(/N=C/c1ccccc1)c1cc(=O)n(C)c(=O)[nH]1`, for which the “activity change, negative = signal decrease” value was 1.26%.

As for `O=S(=O)(N[C@@H]1CC[C@@H](CCn2cc(-c3ccccn3)nn2)O[C@@H]1CO)c1cccc(Cl)c1`, the AC50 was 41.9 µM (active). Still for that read-out and setting: under `Oc1cccc(/C=N/Nc2ccc(Cl)nn2)c1O` stands 10.2 µM (active). On the same count and under the same terms, in the case of `Oc1c(CN2CCN(c3ccc(F)cc3)CC2)cc(Cl)c2cccnc12` it was 10.2 µM (active). As for `CCN(CC)c1ccc(/C=N/NC(=O)c2cnccn2)c(O)c1`, the “activity change, negative = signal decrease” value is -14.3%.

With `COC(=O)CC1=NN(c2nc(C)cc(C)n2)C(=O)C1`, the “activity change, negative = signal decrease” value was 2.68%. As for `O=C(CN1C(=O)COc2ccccc21)Nc1ccc(F)cc1`, the concentration at half-maximal activity (AC50) is 13.5 µM (active). For the molecule `CCN(C(=O)Cc1nc(N)n[nH]1)C1(C(=O)Nc2ccccc2)CCCCC1`, the “activity change, negative = signal decrease” value was -14.5%. As for `O=C(CSc1ccc(-c2ccccn2)nn1)Nc1ccccc1`, the AC50 was 10.4 µM (active). As to `CCn1cc(/C=C2/SC(=S)NC2=O)c(C)n1`, the “activity change, negative = signal decrease” value is -7.76%. Consider `O=C(Nc1cnc2ccccc2c1)c1cc(-c2ccccc2)on1`, for which the “activity change, negative = signal decrease” value was -4.59% [at 38 µM]. On to `CN(c1ccc(C(=O)N2CCc3ccccc3C2)cc1)S(C)(=O)=O`, for which the “activity change, negative = signal decrease” value is -2.85%. `CCOc1cc(N2CCOCC2)c(OCC)cc1NC(=O)COc1cccc2cccnc12`: the AC50 is 36.5 µM (active). In the case of `Cc1c(CC(=O)NCCCCCC(=O)O)c(=O)oc2cc3occ(-c4ccccc4)c3cc12`, the “activity change, negative = signal decrease” value was -32.8%.

With `c1ccc(-c2nnc(-c3ccccn3)nc2Nc2nc3ccccc3s2)cc1`, the AC50 was 1.9 µM (active).

For `CC(NC(=O)c1ccco1)C(=O)Nc1nc(-c2ccccn2)cs1` (stereo unspecified), the AC50 was 31.7 µM (active).

As for `CCN1CCN(C(c2cccnc2)c2cc(Cl)c3cccnc3c2O)CC1` (stereo unspecified), the AC50 was 23.8 µM (active). Consider `COc1cc(C2C(C#N)=C(N)Oc3n[nH]c(-c4ccccn4)c32)cc(OC)c1OC` (stereo unspecified), for which the “activity change, negative = signal decrease” value is -7.09%. With `Oc1ccc(Br)cc1/C=N/Nc1ccccn1`, the AC50 was 56.5 µM (active). Consider `Cc1c(CC(=O)NCC(=O)NCC(=O)O)c(=O)oc2cc3oc4c(c3cc12)CCCC4`, for which the “activity change, negative = signal decrease” value is -7.24%. Same read-out and setting: under `Cn1c(=NC(=O)c2cnccn2)sc2ccccc21` stands -2.58%. Regarding `C[C@@H]1CN([C@@H](C)CO)C(=O)c2cc(NS(=O)(=O)c3cccs3)ccc2O[C@H]1CN(C)CC1CCCCC1`, the “activity change, negative = signal decrease” value was -5.29% [at 38 µM]. The same measure, in the same setting: in the case of `c1ccc(-c2cn3c(n2)CCc2ccc4cccnc4c2-3)cc1` it was -27.6%; in that of `O=C(NCCCn1ccnc1)c1cc(-c2ccccc2)on1`, -4.56% [at 38 µM]. In the case of `CCN(CC)CCOc1ccc2c(c1)C(=NNC(=O)c1ccccn1)c1cc(OCCN(CC)CC)ccc1-2`, the AC50 was 69.6 µM (active). On the same count and under the same terms, under `O=S(=O)(c1ccccc1)N1C[C@@H]2[C@H](c3ccccc31)[C@H](CO)N2Cc1ccccn1` stands 65.5 µM (active). Take `Cn1c(-c2ccccc2)cnc1NC(=O)c1cc(-c2ccccc2)on1`: the half-maximal activity concentration (AC50) was 40.5 µM (active). Take `Cc1ccc(S(=O)(=O)n2oc(=O)c(C3CCCCC3)c2N)cc1`: the AC50 was 42.3 µM (active). For the molecule `CC(C(=O)Nc1ccc(O)c(C(=O)O)c1)N1C(=O)/C(=C/c2cccs2)SC1=S` (stereo unspecified), the “activity change, negative = signal decrease” value is -21.1%. Consider `O=C(COc1ccccc1F)Nc1nc(-c2ccccn2)cs1`, for which the AC50 is 54.1 µM (active).

With `Cc1ccccc1CSc1nnc(-c2ccccn2)n1N`, the “activity change, negative = signal decrease” value is -19.5%. As to `COc1ccccc1Nc1nc(N)nc(CN(C)C2CCCCC2)n1`, the “activity change, negative = signal decrease” value is -22.6%.

`C/C(=N\NC(=O)Cc1ccc(Cl)cc1)c1ccccn1`: the AC50 was 59.3 µM (active). The same measure, in the same setting: in the case of `O=C(N[C@@H]1CC[C@H](CCn2cc(-c3ccccn3)nn2)O[C@@H]1CO)c1ccccc1` it was 37.6 µM (active). Consider `O=C(CN1C(=O)C2C3C=CC(C3)C2C1=O)Nc1nc(-c2ccccn2)cs1` (stereo unspecified), for which the AC50 was 47.6 µM (active). As to `CC(=O)/C(=N\Nc1ccc(Cl)cc1Cl)Sc1cccc2cccnc12`, the AC50 is 7.85 µM (active). For `COCCNC(=O)Cn1cc(C(=O)c2cccs2)c2ccccc21`, the “activity change, negative = signal decrease” value was -2.7%. In the case of `C[C@@H]1CN([C@H](C)CO)C(=O)Cc2cc(NC(=O)Nc3cccc4ccccc34)ccc2O[C@@H]1CN(C)Cc1ccc(C(=O)O)cc1`, the “activity change, negative = signal decrease” value is -5.56% [at 38 µM].

Take `COc1ccc2ccccc2c1CNCc1ccccn1`: the “activity change, negative = signal decrease” value is -24.4%. On the same count and under the same terms, in the case of `CCOC(=O)c1ccc(Nc2cc3ccccc3c(=O)[nH]2)cc1` it was -19.3%.
